Measurements published in PubChem BioAssay (NCI).
This is part of a sample that, as a whole, favours compounds with a hit. Of some 83,000 tested, about 20% had one in any assay.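 Note: values are percent growth. 100 is the growth of untreated cells, values between 100 and 0 indicate rising inhibition; between -100 and 0 indicates cell death.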 Unmarked numbers belong to inactive results. Calls of active or inactive are those of the source. The calls were made as follows: active = growth percent below 10; inactive = the rest.

Columns and labels:
Assay in all cases: NCI-60 one-dose screen, 48 h (100 = growth as untreated, 0 = no growth, -100 = all killed)
Conditions in all cases: 10 µM unless noted
[1] = system: HCT-15 colon
[2] = system: HT29 colon
[3] = system: SNB-75 CNS
[4] = system: SNB-19 CNS
[5] = system: U251 CNS
[6] = system: PC-3 prostate
[7] = system: SK-MEL-5 melanoma
[8] = system: UACC-62 melanoma
[9] = system: LOX IMVI melanoma
[10] = system: SK-MEL-2 melanoma
[11] = system: EKVX NSCLC
[12] = system: SN12C renal
[13] = system: UO-31 renal
[14] = system: TK-10 renal
[15] = system: ACHN renal
[16] = system: CAKI-1 renal
[17] = system: A498 renal
[18] = system: CCRF-CEM leukemia
[19] = system: MOLT-4 leukemia
[20] = system: SK-MEL-28 melanoma

| SMILES | growth [1] | growth [2] | growth [3] | growth [4] | growth [5] | growth [6] | growth [7] | growth [8] | growth [9] | growth [10] | growth [11] | growth [12] | growth [13] | growth [14] [%] | growth [15] | growth [16] | growth [17] | growth [18] | growth [19] | growth [20] [%] |
| --- | --- | --- | --- | --- | --- | --- | --- | --- | --- | --- | --- | --- | --- | --- | --- | --- | --- | --- | --- | --- |
| COc1ccccc1NCc1cccn1Cc1ccc(F)cc1 | 98.3% | 102% | 104% | 96% | 98.8% | 97.3% | 97.4% | 89.8% | 97% | 106% | 98% | 97.5% | 75.6% | 91.3 | 93.3% | 94% | 85.9% | 91.8% | 94% |  |
| O=C1CCCc2nc(Nc3ccc(S(=O)(=O)Nc4ccc([N+](=O)[O-])cc4)cc3)ncc21 | 103% | 118% | 92.6% | 96.2% | 103% | 105% | 104% |  | 97.1% | 111% | 100% | 96.2% | 87.1% | 105 | 104% | 89.9% | 94.7% | 99.8% | 101% | 106 |
| Cn1cc(-c2nc(N)nnc2-c2c[nH]c3ccccc23)c2cc(Br)ccc21 | 24.5% | 5.93% (active) | 7.38% (active) | 27% | 23.1% | 6.53% (active) | 22.7% | 21% | 24% | 19.5% | 45.6% | 27.9% | 33.5% | 88.6 | 38.9% | 25.2% | -12.1% (active) | 7.57% (active) | 8.98% (active) |  |
| O=C(Nc1ccc(F)c(F)c1)c1cc(-c2ccc(F)cc2F)ccc1O | 2.24% (active) | 88.6% | -0.285% (active) | 12.5% | 11.4% | 8.32% (active) | -79.9% (active) | -18.3% (active) | 2.89% (active) | -11.3% (active) | 8.23% (active) | -1.95% (active) | -12.5% (active) | 14.2 | 2% (active) | -18.8% (active) | -53.2% (active) | 15.2% | 2.67% (active) |  |
| CCn1c(SCC(=O)Nc2cccc(C(=O)/C=C/c3ccc(Br)cc3)c2)nc2ccccc2c1=O | 65% | 85.4% | 73.8% | 85.9% | 88.7% | 83.4% | 91.7% |  | 41.9% | 106% | 96.5% | 92.7% | 71.9% | 104 | 102% | 90.7% | 87.3% | 75% | 98.3% | 98.2 |
| CC(C)(C)c1ccc(C(=O)Nc2sc3c(c2C(N)=O)CCC(O)C3)cc1 (configuration not stated) | 6.55% (active) | 2.76% (active) | 98.1% | 64.9% | 54% | 54.1% | 38.5% | 39.4% | -70% (active) | 80.3% | 62.9% | 74.8% | 49.1% | 82.8 | 25.4% | 5.67% (active) | 78% | 53.1% | 56.4% |  |
| NS(=O)(=O)c1ccc(Nc2nc(SCC(=O)c3ccc(Cl)cc3)nc3c2CCCC3)cc1 | 22.1% | 8.57% (active) | 85.8% | 65.9% | 51.3% | 31.4% | 65.8% | 48.2% | 23.6% | 67% | 47.8% | 25.6% | 38% | 86.6 | 42% | 43.2% | 61.1% | 41.1% | 38.4% |  |
| O=C(CSc1nnc(-c2ccc3nc(-c4ccccc4)[nH]c3c2)o1)Nc1ccc(C(=O)/C=C/c2ccccc2)cc1 | 110% | 108% | 113% | 99.9% | 98.2% | 106% | 98.3% |  | 97.3% | 103% | 106% | 98% | 87.4% | 110 | 102% | 103% | 95.9% | 107% | 93.2% | 103 |
| COc1cc(/C=C/C(=O)c2ccc(NC(=O)CSc3nnc(-c4ccc(-c5nc6ccc(Cl)cc6[nH]5)cc4)o3)cc2)cc(OC)c1OC | 53.7% | 106% | 88.4% | 89% | 88.5% | 92.2% | 94.1% |  | 88.6% | 99.2% | 103% | 104% | 86% | 136 | 96.7% | 91.2% | 101% | 85.9% | 85% | 88.3 |
| NS(=O)(=O)c1ccc(Nc2nc(N/N=C/CCc3ccccc3)nc(Nc3ccccc3)n2)cc1 | 105% | 107% | 112% | 104% | 104% | 104% | 99.7% | 95.8% | 95.4% | 105% | 97.8% | 105% | 84% | 105 | 101% | 96.9% | 86.4% | 93.6% | 101% |  |
| ClC(Cl)c1nc(-c2ccco2)n2nc(-c3ccccc3)cc2n1 | 12.8% | 0.803% (active) | 88.5% | 8.35% (active) | -0.0523% (active) | 1.66% (active) | 98.1% |  | 98.2% | 89.6% | 4.01% (active) | 66.5% | 35.3% | 20.3 | -23.9% (active) | -19.1% (active) | -7.32% (active) | 89.8% | 66.6% |  |
| Cc1ccc(C(=O)NN2C(=O)/C(=C/C=C/c3ccco3)SC2=S)cc1 | 91.6% | 110% | 94.5% | 94.9% | 98.7% | 92.2% |  | 85.3% | 99.7% |  | 95.4% | 94.7% | 88.6% | 118 | 107% | 91.4% |  | 103% | 40.7% | 94.4 |
| CCC(NC(c1cc2cccc3ccc4cccc1c4c32)c1nnnn1C(C)(C)C)C1CCCCC1 (configuration not stated) | 38.4% | 69.4% | 75.6% | 68.9% | 53.8% | 45.8% | 6.39% (active) |  | 47.6% |  | 92.1% | 80.8% | 72.1% | 80.6 | 54.5% | 63.1% |  | 58.1% | 47.2% | 80.3 |
| CN1CCC(n2cc(Nc3ncc4c(=O)n(-c5c(Cl)cccc5Cl)cc(Br)c4n3)cn2)CC1 | 17.1% | 6.54% (active) | 17.1% | 41.7% | 27.6% | 51.3% |  | 77.8% | 11.9% |  | 57.4% | 20.7% | 22.2% | 47 | 24% | 20% |  | 8.75% (active) | 13% | 63.4 |
| NS(=O)(=O)c1ccc(-n2cc(-c3cccc(NC(=O)c4ccc(N5CCOCC5)c(C(F)(F)F)c4)c3)nn2)cc1 | 39.3% | 61% | 65.2% | 62.9% | 54.2% | 23.5% |  | 30.5% | 9.34% (active) |  | 74.1% | 43.9% | 26.7% | 98.6 | 43.5% | 51.1% |  | 20.3% | 11% | 54.7 |
| CNC(=O)c1cc(Oc2ccc3nc(NC(=O)c4cc(N5CCOCC5)cc(C(F)(F)F)c4)sc3c2)ccn1 | 58.9% | 62.3% | 71.6% | 92.9% | 72.3% | 46.7% |  | 72.4% | 83.5% |  | 70.7% | 83.1% | 87.8% | 92.3 | 87.9% | 82.2% |  | 67.3% | 65.5% | 81.1 |
| CCCCc1nc(/C=N/Nc2nc(Nc3ccccc3)nc(Nc3ccc(S(N)(=O)=O)cc3)n2)c(Cl)[nH]1 | 103% | 102% | 112% | 30.7% | -1.83% (active) |  | 75.2% | 72.8% | 41.1% | 65.8% | 102% | 93.6% | 85.4% | 112 | 100% | 105% | 89.3% | 12.5% | 41.4% | 71 |
